Assay outcomes (PubChem BioAssay)
Only some compounds are listed: those with a hit (about 2.9% of all), similar ones and a draw of the others.
Smad3 inh = inhibitors of human Smad3 transcription factor binding | P84022 | TR-FRET Smad3/Dy647-FoxH1 peptide binding, europium anti-His | inhibition, % at 25 µM | 88,000 compounds, 0.29% hits;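 active = compounds that reduce the energy-transfer binding signal between the protein and its labelled peptide by more than half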;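 also: 0% = Smad3 plus labelled peptide maximal FRET and 100% = peptide-only background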
ERa SRC1 pot = enhances coactivator binding to human estrogen receptor alpha; TR-FRET ERalpha-LBD/SRC-Cy5 coactivator binding, 2 h; 100 = basal binding, no effect; coactivator binding (% of control), % at 25.6 µM; 86,000 compounds, 1.3% hits; AID 639; in the data active = activity above about 200%;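 also: binding measured in presence of low estradiol as agonist stimulus; 0% = peptide alone without receptor and 100% = receptor with peptide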
Target sequence (P03372 whole entry, looked up, the tested form may be a part): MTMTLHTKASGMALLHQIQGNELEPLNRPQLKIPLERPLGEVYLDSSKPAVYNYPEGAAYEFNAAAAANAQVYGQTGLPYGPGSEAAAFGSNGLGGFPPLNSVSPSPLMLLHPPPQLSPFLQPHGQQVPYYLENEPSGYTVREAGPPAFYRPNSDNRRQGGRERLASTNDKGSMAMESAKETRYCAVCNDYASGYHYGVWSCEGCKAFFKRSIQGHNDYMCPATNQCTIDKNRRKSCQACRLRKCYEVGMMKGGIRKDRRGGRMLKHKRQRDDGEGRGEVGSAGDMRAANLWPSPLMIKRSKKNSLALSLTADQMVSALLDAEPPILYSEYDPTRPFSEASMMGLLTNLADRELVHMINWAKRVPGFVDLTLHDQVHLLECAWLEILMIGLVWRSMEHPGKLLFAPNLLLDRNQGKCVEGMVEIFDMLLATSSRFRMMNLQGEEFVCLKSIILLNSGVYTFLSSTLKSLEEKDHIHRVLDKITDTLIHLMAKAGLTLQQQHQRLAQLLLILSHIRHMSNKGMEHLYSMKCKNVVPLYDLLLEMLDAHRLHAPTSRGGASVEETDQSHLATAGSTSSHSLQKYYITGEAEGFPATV
MRP resist rev = reverses drug resistance mediated by MRP | AID 602 | H69AR cells + 2 uM doxorubicin, CellTiter-Glo, 72 h | differential viability (reversal), % at 10 µM | 85,000 compounds, 0.04% hits;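 active = viability drop by adding the cancer drug above about 55%, with treated viability meeting a 40% cutoff, limit read from the data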;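 also: viability without doxorubicin minus viability with 2 µM doxorubicin for each compound; larger differential means the compound sensitizes cells more to doxorubicin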
ERa coact inh = ER-alpha (human) coactivator binding inhibition | inhibition, % at 25.6 µM | 86,000 compounds, 1.7% hits | TR-FRET ER-alpha LBD / SRC-1 peptide, estradiol-bound | P03372; in the data active = inhibition above about 50%;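 also: 0% = receptor plus peptide control and 100% = peptide only without receptor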
ERb SRC1 inh = blocks coactivator binding to human estrogen receptor beta; Q92731; TR-FRET ER-beta LBD / SRC1-Cy5 peptide binding; receptor agonist-loaded with 1 µM estradiol; inhibition, % at 25.6 µM; 86,000 compounds, 1.3% hits;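 active = compounds whose percent inhibition of the receptor-coactivator binding signal exceeds about 50% in the single-dose screen, limit read from the data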;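 also: 0% = receptor plus peptide wells without compound and 100% = peptide-only wells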
MRP1 act = activators of MRP-1. H69AR cells + doxorubicin, viability rescue, CellTiter-Glo. viability increase, % at 10 µM. 140,000 compounds, 0.61% hits. AID 799;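 active = viability gain under doxorubicin at or above a set limit, the compound median plus 3 SD, cut at about 4.7% in these data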;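 also: MRP-1 overexpressing cells given doxorubicin 25 µM after compound pretreatment; 18-22 h compound pretreatment then 72 h with doxorubicin before readout; 0% = doxorubicin-only wells and 100% = vehicle-treated cells without doxorubicin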
The depositor's hits bear a star; / = no result shown; [ ] = another dose, or the depositor's remark.

SMILES	Smad3 inh	ERa SRC1 pot	MRP resist rev	ERa coact inh	ERb SRC1 inh	MRP1 act
Cc1ccc(OCCOc2ccc(Cl)cc2Cl)c([N+](=O)[O-])n1	/	/	/	/	/	2.3
COc1ccc(NC(=O)Cn2nnc(-c3ccccc3NC(=O)c3cccs3)n2)cc1	0.5	237.5*[fluorescence artefact?]	-6.9	32.8	30.3	-5.2
Cc1ccc(NC(=O)Cc2nnc(SCC(=O)c3ccc(Br)cc3)n2C)cc1	24.2	200.8*[fluorescence artefact?]	3.9	3.8	18.7	-4.2
COC(=O)N/N=C/c1ccc(-c2cccc(Cl)c2)o1	/	/	/	/	/	4.8*
O=C(COc1cccc(Cl)c1)Nc1nc(-c2ccc(S(=O)(=O)N3CCOCC3)cc2)cs1	10.5	201.8*	-15.1	-1.3	7.4	0.8
CC(=O)N1CCN=C1SCc1ccc(C)cc1	-6.1	119.0	8.6	2.9	-3.2	5.6*
COC(=O)N/N=C/c1ccc(-c2cc(Cl)cc(Cl)c2)o1	/	/	/	/	/	8.5*
Cc1ccc(C)c(-c2nc3ccc(N)cc3[nH]2)c1	9.7	115.8	-2.2	0.3	-5.5	-5.0
O=C(CSc1nnc2ccccn12)NCc1cccs1	3.6	91.5	5.8	-0.4	-11.1	-0.6
COc1ccc(CC(=O)NNC(=O)CSc2nnc(Cc3ccc(OC)cc3)n2-c2ccccc2)cc1	/	/	/	/	/	2.1
CC(=O)N1CCN(C2=Nc3cccc4cccc2c34)CC1	-1.1	104.7	-0.8	-9.1	-8.7	-3.0
N/C(CC/C(N)=N\O)=N\O	-11.8	/	/	/	/	/
Cc1cccn2c(=O)c3cc(C#N)c(=NC(=O)c4ccccc4)n(Cc4ccco4)c3nc12	-12.0	176.9	27.1	62.5*[fluorescence artefact?]	41.5	/
CCSc1nnc(NC(=O)c2cc(C)on2)s1	2.8	107.6	15.6	-11.1	-2.3	-0.5
CC(C)c1nnc(NC(=O)CCC(=O)NCC2CCCO2)s1 (centres undefined)	-1.0	113.0	-13.4	-1.4	-1.8	0.5
Nc1nc(C(=O)O)c(N=Nc2ccccc2)c(=O)[nH]1	7.1	/	/	/	/	/
CCN1CCCCC(=N/O)/C(=N\O)CCCC1	3.1	/	/	/	/	/
O=C(Cn1c(=O)n(Cc2ccco2)c(=O)c2c3c(sc21)CCCCC3)c1ccccc1	6.6	67.0	8.0	66.1*	46.7	-2.3
CN(C(=O)CSc1nc2c(c(=O)[nH]1)CCCC2)C1CCCCC1	4.6	108.3	2.0	-2.4	-4.0	-0.3
COc1ccc(NC(=O)CSc2nnnn2-c2ccc(OC)cc2)cc1	-2.2	99.8	15.2	-10.3	-1.1	0.1
Nc1ccc(S(=O)(=O)NCc2nccs2)cc1	6.4	/	/	/	/	/
CS[C@@]12C(=O)C[C@@]3(C)[C@@H](CC[C@@]3(O)C(=O)CO)[C@H]1CCC1=CC(=O)CC[C@]12C	-11.2	/	/	/	/	/
O=c1c2c3c(sc2nc2sc(C4CC4)nn12)CCCC3	-8.5	234.2*	-13.5	11.3	12.4	-4.0
O=C(NCCCN1CCc2ccccc2C1)C1CCN(c2nnc(-n3cccc3)s2)CC1	-7.8	88.4	-12.2	72.1*[fluorescence artefact?]	33.4	-3.0
Cc1c(OCc2ccc(C(=O)O)o2)ccc2c3c(c(=O)oc12)CCC3	-3.7	49.0	-10.6	39.8	46.9	-1.8
SMILES	Smad3 inh	ERa SRC1 pot	MRP resist rev	ERa coact inh	ERb SRC1 inh	MRP1 act
CCC(C)(C)n1nnnc1C(c1cc2ccc(OC)cc2[nH]c1=O)N1CCc2ccccc21 (centres undefined)	-5.2	256.2*	-14.2	18.8	6.4	-3.9
CC(=O)Nc1cc2c(cc1C(=O)c1ccccc1)OCCO2	7.2	66.8	-12.7	28.0	62.9*	-0.3
CC(C)(C)OC(=O)N1CCC(c2cc(=O)n3[nH]c(-c4ccc(Cl)cc4)cc3n2)CC1	-28.5	251.0*[fluorescence artefact?]	-14.3	30.6	11.4	-2.2
CN(C)CN1CSC(=S)N(CN(C)C)C1	39.9	/	/	/	/	/
O=C(Nc1nc(-c2ccncc2)cs1)c1ccc(S(=O)(=O)N2CCOCC2)cc1	5.2	238.6*	1.2	-0.6	-10.5	-0.4
CCc1c(C#N)c(SCc2c(C)noc2C)nc2c1C(=O)CC(C)(C)C2	/	/	31.5	/	/	-4.0
COc1ccccc1C(=O)Nc1nc(-c2ccc(S(=O)(=O)N3CCOCC3)cc2)cs1	4.9	398.9*[fluorescence artefact?]	-11.5	1.2	3.3	0.9
C=C(CC(=O)O)C(=O)O (tested in a mixture with another compound)	86.6*	/	/	/	/	/
CCOc1ccc(Nc2cc(=O)oc3ccccc23)cc1	-5.6	255.5*	-9.8	-5.4	10.8	-4.0
